{"source": "PubChem BioAssay", "data": [{"system": "Plasmodium falciparum Sir2 (PF13_0152, Sir2A)", "experiment": "Plasmodium falciparum Sir2A binding compounds – biochemical, small-molecule microarray, 635 nm fluorescence, primary screen (AID 1098);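 note: score merges spot fluorescence intensity with its signal-to-noise ratio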", "conditions": "fluorescence 635 nm, higher = more signal", "values": [{"compound": "COc1cc(CO)cc(I)c1O[C@H]1C=C(C(=O)NCCO)C[C@@H](N(C(=O)c2cc3ccccc3oc2=O)C2CCCCCC2)[C@@H]1O", "composite z-score": 1.09}, {"compound": "O=C1C2C=CC(C(O)C=Cc3ccc([N+](=O)[O-])cc3)N(n3cnnc3)C2C(=O)N1Cc1ccccc1", "note": "(configuration not stated)", "composite z-score": 1.53}, {"compound": "COCCOC(=O)N1C(=O)[C@@]2(c3ccccc31)[C@H](C(=O)N1CCc3cc(OC)c(OC)cc3C1)[C@H]1C(=O)O[C@H](c3ccccc3)[C@H](c3ccccc3)N1[C@@H]2c1ccc(O)cc1", "composite z-score": 1.38}, {"compound": "C#CCN(C/C=C/c1ccccc1)[C@H](CO)c1ccccc1", "composite z-score": -0.222}, {"compound": "O=C1OCCC=C[C@H]2OC34C=CCN(c5ccc(Cl)cc5)C(=O)[C@H]3N(CCCO)C(=O)[C@@H]4C12", "note": "(some centres not stated)", "composite z-score": -0.41}, {"compound": "CCCCC(O)C1C=CC2C(=O)N(C)C(=O)C2N1N1CCCCC1", "note": "(configuration not stated)", "composite z-score": 0.933}, {"compound": "COc1cc2c(cc1OC)CN(C(=O)[C@H]1[C@@H]3C(=O)O[C@@H](c4ccccc4)[C@@H](c4ccccc4)N3[C@@H](c3ccccc3OCCO)[C@]13C(=O)Nc1ccc(C#CCCO)cc13)CC2", "composite z-score": 1.37}, {"compound": "COCCCNC(=O)[C@@]1(Cc2ccccc2)N=C(c2ccc(OCCCO)cc2)O[C@H]1c1ccccc1CN=[N+]=[N-]", "composite z-score": 0.47}, {"compound": "CC(C)Cc1ccc(CN2CC[C@@H](N)C2)cc1", "composite z-score": 0.472}, {"compound": "C[N+](C)(C)CCCC[C@@H]1NC(=O)[C@H]2C[C@@H](C(=O)NCCCCCCNC(=O)CS)[C@@H](c3ccc(O)cc3)N2C1=O", "composite z-score": -0.783}, {"compound": "COc1ccc(C#Cc2ccc3c(c2)[C@]2(C(=O)N3)[C@H](c3ccc(O)cc3)N3[C@H](c4ccccc4)[C@H](c4ccccc4)OC(=O)[C@H]3[C@@H]2C(=O)N2CCc3cc(OC)c(OC)cc3C2)cc1", "composite z-score": 1.46}, {"compound": "[N-]=[N+]=Nc1ccccc1C[C@]1(C(=O)NCC(O)CO)N=C(c2ccc(OCCCO)cc2)O[C@H]1c1ccccc1", "note": "(some centres not stated)", "composite z-score": 0.848}, {"compound": "CC(C)(C)OC(=O)CC[C@]1(C(=O)NCCN2CCOCC2)COC(c2ccc(OCCCO)cc2)=N1", "composite z-score": 0.706}, {"compound": "[N-]=[N+]=NCc1ccccc1C[C@@]1(C(=O)NCC(O)CO)N=C(c2ccc(OCCCO)cc2)O[C@@H]1c1ccccc1", "note": "(some centres not stated)", "composite z-score": 0.048}, {"compound": "CC(C)[Si](C#CCCCC#N)(Oc1ccccc1Br)C(C)C", "composite z-score": 0.436}, {"compound": "C=CCN1Cc2ccccc2[C@@H]2OC(c3ccc(OCCCO)cc3)=N[C@]2(CCS(=O)(=O)c2ccccc2)C1=O", "composite z-score": 1.53}, {"compound": "CCOC(=O)C1=C[C@@H](C(C)C)N(S(=O)(=O)c2ccc(C)cc2)[C@H]1c1ccccc1F", "composite z-score": 0.906}, {"compound": "[N-]=[N+]=NCc1ccccc1[C@@H]1OC(c2ccc(OCCCO)cc2)=N[C@]1(CCS(=O)(=O)c1ccccc1)C(N)=O", "composite z-score": 1.32}, {"compound": "OCCCC1=CC(C2CC2)N(Cc2cccc(OC(F)(F)F)c2)CC1", "note": "(configuration not stated)", "composite z-score": 1.13}, {"compound": "Cc1ccc([C@H]2C(C(=O)O)=CCN2S(=O)(=O)c2ccc(C)cc2)cc1", "composite z-score": 0.487}, {"compound": "COc1ccc([Si](C)(C)[C@H]2[C@H](CCO)O[C@@]3(C(=O)N(Cc4ccccc4)c4ccc(N5CCCCC5=O)cc43)[C@@H]2C)cc1", "composite z-score": 1.06}, {"compound": "CC#CC(=O)Oc1ccc(Br)cc1C=CC(=O)OCC", "composite z-score": -0.384}, {"compound": "COc1cc(OC)c(C(O)C2C=CC3C(=O)NC(=O)C3N2Nc2ccccn2)cc1Br", "note": "(configuration not stated)", "composite z-score": 0.968}, {"compound": "O=C1[C@H]2C=C(I)[C@H](C[C@@H]2OCCCCO)[C@@]12CO2", "composite z-score": 1.15}, {"compound": "C=C(CCCC)/C(=C/C[C@H](OC(C)=O)c1ccc(OCCO)cc1)c1cnc2ccccc2c1", "composite z-score": 0.641}, {"compound": "COc1ccc(CCNC(=O)[C@@]2(C)c3ccccc3C(=O)N(c3ccc(C)cn3)[C@H]2c2ccc(CO)cc2)cc1", "composite z-score": -0.697}, {"compound": "C=CCC(OC(C)=O)[C@@H]1[C@@H](N(Cc2ccc(-c3cccc(C(F)(F)F)c3)o2)C(=O)Cc2ccc(OC)cc2)c2cc(OCCCO)ccc2N1C(=O)c1ccc2ccccc2c1", "note": "(some centres not stated)", "composite z-score": 0.403}, {"compound": "CN(C)CCCC[C@@H]1NC(=O)[C@H]2C[C@@H](C(=O)NCCCCCN)[C@@H](c3cccc(OCCO)c3)N2C1=O", "composite z-score": 1.11}, {"compound": "CC(=CC1CCCCC1)[C@@H](NC(=O)c1cccnc1)c1ccc(-c2ccccc2)cc1", "composite z-score": -0.178}, {"compound": "C=C(CCCC)/C(=C/C[C@H](OC(C)=O)c1ccccc1OCCO)c1cnc2ccccc2c1", "composite z-score": 0.593}, {"compound": "O=C1OCCC=C[C@H]2OC34C=CCN(CCN5CCOCC5)C(=O)[C@H]3N(CCCCCO)C(=O)[C@@H]4C12", "note": "(some centres not stated)", "composite z-score": 1.44}, {"compound": "COC(=O)[C@@]1(Cc2ccc(F)cc2)[C@H]2c3cc(C(=O)N(C)C)n(Cc4cc(C)n(C)n4)c3C[C@H]2CN1C(=O)c1ccccc1", "composite z-score": 1.16}]}]}
